Compound activity as filed in PubChem BioAssay.
D2 PAM-1 = HTS Assay for Positive Allosteric Modulators of the Human D2 Dopamine Receptor: Primary Screen for Potentiators; D(2) dopamine receptor (Homo sapiens), P14416; HEK293 T-REx D2, calcium flux, EC20 dopamine potentiation; potentiation, % at 10 µM; hit rate 0.34% among 340,000; AID 485347, 2010;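 active = potentiation over 3 SD above the plate norm, cut at about 30% in these data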; also: 0% is about no effect
Target sequence (P14416 whole entry, looked up): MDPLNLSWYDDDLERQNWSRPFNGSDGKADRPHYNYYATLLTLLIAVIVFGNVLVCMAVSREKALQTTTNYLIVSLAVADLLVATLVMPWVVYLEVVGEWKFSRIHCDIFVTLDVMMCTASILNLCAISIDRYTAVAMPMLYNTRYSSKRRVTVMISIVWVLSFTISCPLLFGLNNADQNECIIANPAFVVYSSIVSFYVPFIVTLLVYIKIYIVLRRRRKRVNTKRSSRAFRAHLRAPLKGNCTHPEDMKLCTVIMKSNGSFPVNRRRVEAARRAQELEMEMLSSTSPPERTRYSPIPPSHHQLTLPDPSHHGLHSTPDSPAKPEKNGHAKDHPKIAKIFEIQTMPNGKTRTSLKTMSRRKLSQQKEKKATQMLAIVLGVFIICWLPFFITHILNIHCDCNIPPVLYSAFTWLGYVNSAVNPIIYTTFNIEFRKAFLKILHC
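Calcium flux readout, no-wash dye, 1 read/s. Inducible HEK293 Trex D2 line, overnight 30 C. Compound alone 180 s (agonist flags), then EC20 dopamine, another 180 s to score potentiation.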
D2 PAM-2 = Beta-Arrestin HTS for Positive Allosteric Modulators of the Human D2 Dopamine Receptor: Potentiators | D(2) dopamine receptor (Homo sapiens), P14416 | DiscoveRx D2 beta-arrestin cells, luminescence, 90 min; 100% = 57 uM dopamine signal | potentiation, % (test concentration not listed) | hit rate 0.23% among 360,000 | AID 624464, 2012; in the data active = potentiation above about 50%
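PathHunter D2 cells, attached overnight at 37 deg C, received compound in DMSO plus dopamine at EC20 (50 nM final) for 90 min at 37 deg C. Beta-arrestin recruitment was read as luminescence after 1 h with detection reagent at ambient temperature.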
D2 ag-1 = Beta-Arrestin HTS for Positive Allosteric Modulators of the Human D2 Dopamine Receptor: Agonists; hit rate 0.084% among 360,000; D(2) dopamine receptor (Homo sapiens), P14416; DiscoveRx PathHunter D2 beta-arrestin, luminescence, 90 min; 100% = 57 uM dopamine signal; activation, % (no concentration beside the values); in the data active = activation above about 40%
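Agonist mode: compounds alone added to overnight-plated D2 PathHunter cells for 90 min at 37 C, with 57 uM final dopamine (EC100) defining full response. Beta-arrestin recruitment detected by chemiluminescent reagent, read after 1 h at ambient temperature.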
D2 ag-2 = HTS Assay for Allosteric Agonists of the Human D2 Dopamine Receptor: Primary Screen for Agonists | HEK293 T-REx D2 cells, calcium flux agonist mode | activation, % at 2 µM | hit rate 0.53% among 340,000;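 active = activation over 3 SD above normal in the single-dose calcium agonist read, cut at about 30% in these data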; also: 0% is about no effect
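Agonism scored from kinetic calcium signal (1 read/sec, 180 s) following compound pin transfer, after a 10 s baseline. Cells: HEK293 Trex line expressing inducible D2 receptor coupled to calcium, dye-loaded after overnight culture at 30 C.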
D2 antagonist = HTS Assay for Allosteric Antagonists of the Human D2 Dopamine Receptor: Primary Screen for Antagonists | inhibition, % at 10 µM | HEK293 TREx D2 cells, calcium flux, dopamine EC80 | hit rate 2% among 340,000 | AID 485344, 2010 | D(2) dopamine receptor (Homo sapiens), P14416; in the data active = inhibition above about 30%; inactive = below that, where a call was filed; also: 0% is about no effect
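Tetracycline-induced HEK293 T-REx cells expressing D2 force-coupled to calcium signalling were dye-loaded, exposed to compound for 180 s, then challenged with an EC80 of dopamine; calcium flux was followed kinetically for a further 180 s.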
* hit, by the source's call. Only some compounds are listed: those with a hit (about 2.4% of all), similar ones and a draw of the others.

`CCOC(=O)c1cc2n(c1/N=C/N(C)C)-c1ccccc1C2=O` gave D2 PAM-1 4, D2 PAM-2 -4, D2 ag-1 -4, D2 ag-2 36* and D2 antagonist 15.
Screening CC(CNC(=O)c1ccc2nc(CCc3ccccc3)oc2c1)c1ccccc1 (centres undefined) returned D2 PAM-1 -7 and D2 ag-2 0.
For COc1cc(C(C)=O)ccc1OCC(O)CN1CCN(c2cc(C)cc(C)c2)CC1 (centres undefined) the results were D2 PAM-1 -30, D2 PAM-2 -4, D2 ag-1 4, D2 ag-2 1 and D2 antagonist 58*.
O=C1/C(=C/c2ccc(N3CCCC3)cc2)NC(=S)N1C1CC1 was read as D2 PAM-1 -12, D2 PAM-2 -16, D2 ag-1 -1, D2 ag-2 48* and D2 antagonist -20.
COC(=O)/C=C1\SC(=Nc2ccc(Cl)c(Cl)c2)NC1=O was read as D2 PAM-2 -3, D2 ag-1 6, D2 ag-2 1 and D2 antagonist -1.
`COc1cc2c(cc1OC)-c1n[nH]c(=S)n1C(C)(C)C2` gave D2 PAM-1 35*, D2 PAM-2 -31, D2 ag-1 -4, D2 ag-2 2 and D2 antagonist -1.
O=C(NCc1cccc(F)c1)c1cccc(NC(=O)c2nsc3ccccc23)c1 was read as D2 PAM-1 -10 and D2 ag-2 1.
For Cc1cc(C)n(-c2ccc(C(=O)OCC(=O)N(CC(C)C)C3CCS(=O)(=O)C3)cc2)n1 (centres undefined) the results were D2 PAM-1 -2, D2 PAM-2 5, D2 ag-1 -1, D2 ag-2 -1 and D2 antagonist 51*.
For Nc1ccccc1Nc1cc(-c2cccc(Cl)c2)nn1-c1ccccc1 the results were D2 PAM-1 6, D2 PAM-2 68*, D2 ag-1 inconclusive, D2 ag-2 1 and D2 antagonist -5.
For CNS(=O)(=O)c1cn(CC(=O)N2CCN(c3ccc(C(C)=O)cc3)CC2)cc1S(=O)(=O)NC the results were D2 PAM-1 2 and D2 ag-2 0.
Screening COC(=O)C1=C(C)NC2=C(C(=O)CC(C)(C)C2)C1c1ccccn1 (centres undefined) returned D2 PAM-1 33*, D2 PAM-2 3, D2 ag-1 0, D2 ag-2 1 and D2 antagonist -7.
Screening Cc1ccc(C)c(NC(=O)c2ccc(CN3CC(=O)N4CCCCC4C3=O)cc2)c1 (centres undefined) returned D2 PAM-1 -7 and D2 ag-2 1.
For COc1ccc(OCC(O)CNC(C)c2ccccc2)cc1 (centres undefined) the results were D2 PAM-1 6, D2 PAM-2 -5, D2 ag-1 -1, D2 ag-2 2 and D2 antagonist -10.
COc1ccccc1/C=C/C(=O)NCCC1=CCCCC1 was read as D2 PAM-1 -24, D2 PAM-2 -15, D2 ag-1 -5, D2 ag-2 -1 and D2 antagonist 35*.
`CCOc1ccc(C(=O)CCC(=O)NNC(=O)CCN2CCN(c3ccccc3)CC2)cc1` gave D2 PAM-2 -13 and D2 ag-1 10.
Cc1ccc(N=Cc2sc(O)c3ccccc23)c(C)c1 was read as D2 PAM-1 -9, D2 PAM-2 inconclusive, D2 ag-1 -7, D2 ag-2 11 and D2 antagonist 58*.
O=C(Oc1ccc(-c2ccccc2)cc1)N1CCOCC1 was read as D2 PAM-1 3, D2 PAM-2 -1, D2 ag-1 1, D2 ag-2 0 and D2 antagonist 5.
